Among the data in PubChem BioAssay (EPA / NIEHS) are outcome and AC50 values, retold here.

Several values for one entry are separate records, joined by “and”; a condition that tells them apart may be missing. Equal values may be shown once. The source holds several records for some structures; these can differ, active in one and inactive in another. Activity calls are given as the source filed them. Rule for the calls: active = hit-call score of the fitted dose curve at least 0.9, where 1 is the maximum; inactive = score below 0.9.

The test in a line: BSK_3C_VCAM1: BioMAP Diversity Plus: 3C Assay for Vascular cell adhesion molecule 1 (VCAM1) Biomarker Activity (AID 2282999). To be noted: BioMAP 3C HUVEC, VCAM1 ELISA, cytokine-stimulated; actives raise or lower the signal. The protocol:
BSK_3C is a cell-based, multiplexed-readout assay that uses umbilical vein endothelium, a human vascular primary cell, with measurements taken at 24 hours after chemical dosing in a 96-well plate.BSK_3C_VCAM1 is an assay component measured in the BSK_3C assay. It measures VCAM-1 antibody related to regulation of gene expression using ELISA technology.Data from the assay component BSK_3C_VCAM1 was analyzed into 1 assay endpoint. This assay endpoint, BSK_3C_VCAM1, was analyzed with bidirectional fitting relative to DMSO as the negative control and baseline of activity. Using a type of binding reporter, gain or loss-of-signal activity can be used to understand changes in the signaling as they relate to the gene VCAM1. Furthermore, this assay endpoint can be referred to as a primary readout, because this assay has produced multiple assay endpoints where this one serves a signaling function. To generalize the intended target to other relatable targets, this assay endpoint is annotated to the cell adhesion molecules intended target family, where the subfamily is Immunoglobulin CAM.
The levels of cell surface (or secreted, indicated by the prefix "s") biomarker endpoints were measured by ELISA. Overt cytotoxicity to cells in confluent adherent cultures (all systems other than the BT system) was assessed by measuring total protein levels using sulforhodamine B (SRB) staining in parallel cultures at the time of biomarker measurements, indicated as SRB endpoints. For proliferation assays for adherent cell types, individual cell types are cultured at sub-confluence and relative cell numbers quantified by SRB staining at time points optimized for each system (48 h: 3C and CASM3C systems; 72 h: BT and HDF3CGF systems; 96 h: SAg system). SRB was performed by staining cells with 0.1% SRB after fixation with 10% TCA and reading wells at 560 nm.Viability and proliferation of PBMC (T cells) was quantified by Alamar Blue reduction for the SAg and BT systems. For PBMC viability (referred to as PBMC Cytotoxicity within the assay endpoint names), cells were plated (75,000/well in a 96-well plate) and then chemical samples added for 1 h before addition of activators, SEB and TSST-1 (20 ng/mL final concentration each). Cells were incubated for 90 h. Then, Alamar Blue (20 uL/well) (Invitrogen, Cat DAL1100) was added for 6 h, and the plates were read with a fluorescence microplate reader at 546/580 nm (excitation/emission). For PBMC proliferation, cells were plated and activated as above but incubated for only 16 h prior to addition of Alamar Blue. Plates were read after 6 h.
For orientation: An ELISA detects its analyte on a solid surface through an enzyme-linked reagent.
Consider `O=S(=O)(OCC(F)F)C(F)(F)F`, for which the result was inactive.

For the compound `FC1CC(F)(F)C(F)(F)C1(F)F` (stereo not given), the result was inactive.

As for `O=C(O)C(F)(F)C(F)(F)C(F)(F)F`, the outcome was inactive.

Turning to `C#C[C@]1(O)CC[C@H]2[C@@H]3CCc4cc(OC)ccc4[C@H]3CC[C@@]21C`, the outcome was inactive.

In the case of `C=C(C)C(=O)OCCC(F)(F)C(F)(F)C(F)(F)C(F)(F)C(F)(C(F)(F)F)C(F)(F)F`, the result was inactive.

`CS(C)(=O)=O`: the result was inactive.

For `Oc1ccc(Nc2ccccc2)cc1`, the AC50 – broadly, the midpoint of the concentration-response curve, whichever way the signal moves – is 20 µM (active).

As to `C=CC(=O)OCC(F)(F)C(F)(F)C(F)(F)C(F)(F)COC(=O)C=C`, the AC50 is 26.7 µM (active) and 21.6 µM (active).

Take `CCCCNc1ccccc1`: the result was inactive.

With `O=C(O)C(F)(F)C(F)(F)C(F)(F)C(F)(F)C(F)(F)C(F)(F)C(F)(F)C(F)(F)Cl`, the AC50 was 48.7 µM (active).

As to `O=C(Cl)C(F)(F)C(F)(F)C(F)(F)C(F)(F)C(F)(F)C(F)(F)C(F)(F)C(F)(F)F`, the outcome was inactive.

With `C=C(C)C(=O)OCC(F)(F)C(F)(F)C(F)(F)F`, the result was inactive.

For `N=C(N)C(F)(F)C(F)(F)C(F)(F)C(F)(F)C(F)(F)C(F)(F)C(F)(F)F`, the AC50 was 24.1 µM (active) and 15 µM (active).

For `O=C(O)C(F)(F)C(F)(F)C(F)(F)C(F)(F)C(F)(F)C(F)(F)C(F)(F)C(F)(F)C(F)(F)C(F)F`, the AC50 was 45.2 µM (active) and the outcome was inactive.

On to `OCC(F)(F)C(F)(F)C(F)(F)C(F)F`, for which the outcome was inactive.

Regarding `NC(=O)C(F)(F)C(F)(F)C(F)(F)C(F)(F)F`, the outcome was inactive.

As for `FC(F)(F)C(F)(F)C(F)(F)CI`, the outcome was inactive.

`C=CC(F)(F)C(F)(F)C(F)(F)C(F)(F)C(F)(F)C(F)(F)C(F)(F)C(F)(F)C=C`: the result was inactive.

In the case of `CO[Si](OC)(c1ccccc1)c1ccccc1`, the AC50 is 36.7 µM (active).

Turning to `CCc1c(Br)c(Br)c(Br)c(Br)c1Br`, the result was inactive.

Take `O=C(O)C(F)(F)C(F)(F)F`: the outcome was inactive.

For `O=C(O)C(F)(OC(F)(F)C(F)(OC(F)(F)C(F)(F)C(F)(F)F)C(F)(F)F)C(F)(F)F` (stereo not given), the result was inactive.

Take `FC(F)(F)C(F)(F)C(F)(F)N(C(F)(F)C(F)(F)C(F)(F)F)C(F)(F)C(F)(F)C(F)(F)F`: the outcome was inactive.

`O[Si](c1ccccc1)(c1ccccc1)c1ccccc1`: the result was inactive.

Turning to `C=CC(F)(F)C(F)(F)C(F)(F)C(F)(F)C(F)(F)C(F)(F)C(F)(F)C(F)(F)F`, the result was inactive.

As for `CCCCC(CC)COP(=O)(O)OCC(CC)CCCC` (stereo not given), the outcome was inactive.

Regarding `Nc1ccc([N+](=O)[O-])cc1O`, the outcome was inactive.

As for `FC(F)(F)C(F)(F)C(F)(F)C(F)(F)C(F)(F)C(F)(F)C(F)(F)C(F)(F)CCS`, the outcome was inactive.

Regarding `OCCCC(F)(F)C(F)(F)C(F)(F)C(F)(F)C(F)(F)C(F)(F)C(F)(F)F`, the AC50 was 24.3 µM (active) and 20.5 µM (active).

Turning to `CCCCCCCCCCCCCCCC[N+](C)(C)Cc1ccccc1`, the AC50 was 8.49 µM (active).

For `C=CC/C=C/C/C=C/C/C=C/C`, the result was inactive.

For `C=CC(=O)OCC(F)(F)C(F)(F)C(F)(F)C(F)(F)C(F)(F)C(F)(F)C(F)(F)F`, the result was inactive.

Turning to `CCCCCCCOC(=O)c1ccccc1C(=O)OCCCCCCC`, the result was inactive.

With `FC(F)(F)C(F)(F)C(F)(F)C(F)(F)C(F)(F)C(F)(F)C(F)(F)C(F)(F)F`, the outcome was inactive.

For the compound `CCCCOCCOCCOC(=O)CCCCC(=O)OCCOCCOCCCC`, the outcome was inactive.

With `CCCCCCC(C)OC(=O)CCCCC(=O)OC(C)CCCCCC` (stereo not given), the outcome was inactive.

In the case of `Cc1ccc(S(=O)(=O)OCC(F)(F)C(F)(F)C(F)(F)C(F)(F)C(F)(F)C(F)F)cc1`, the outcome was inactive.

`O=S(=O)(O)C(F)(F)C(F)(F)C(F)(F)C(F)(F)C(F)(F)C(F)(F)C(F)(F)F`: the result was inactive.

Turning to `CC(CCl)OP(=O)(OC(C)CCl)OC(C)CCl` (stereo not given), the result was inactive.
